Drawing on PMC7862700, “An all-to-all approach to the identification of sequence-specific readers for epigenetic DNA modifications on cytosine”, this text covers binding signal for 1 sequence.

Experiment in all cases: DAPPL (digital affinity profiling via proximity ligation, sequencing); 10 mM Tris-HCl pH 7.5, 50 mM NaCl, 1 mM DTT, 4% glycerol, room temperature, 30 min; GST-TFs on glutathione beads, 16-mer random dsDNA library, 0.1% formaldehyde crosslink after washing; high values mean tight binding
For one experiment, the target named is T1, FLI1 (Homo sapiens, UniProt Q01543 1-452).
T1 sequence: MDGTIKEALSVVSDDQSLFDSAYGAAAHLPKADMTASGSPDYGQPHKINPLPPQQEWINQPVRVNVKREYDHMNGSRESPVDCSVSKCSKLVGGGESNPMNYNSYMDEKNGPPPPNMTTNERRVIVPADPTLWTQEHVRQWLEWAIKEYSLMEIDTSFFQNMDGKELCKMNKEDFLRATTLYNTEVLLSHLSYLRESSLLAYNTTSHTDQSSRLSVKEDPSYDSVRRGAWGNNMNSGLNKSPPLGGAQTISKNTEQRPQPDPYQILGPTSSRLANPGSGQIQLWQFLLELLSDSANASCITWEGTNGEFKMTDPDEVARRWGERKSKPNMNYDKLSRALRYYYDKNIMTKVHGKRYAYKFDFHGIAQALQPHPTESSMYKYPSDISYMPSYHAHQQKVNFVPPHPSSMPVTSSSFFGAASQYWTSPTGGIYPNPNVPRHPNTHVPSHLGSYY
As to conditions: protein: recombinant; tags: N-terminal GST; dsDNA, one strand shown. A digest of the protocol: (§1)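 Pools were built from human transcription factors expressed in yeast as GST fusions, captured on glutathione beads and DNA-barcoded, along with a tag-only sample. Incubation with 200 nmole of a 16-mer random double-stranded DNA library lasted 30 min at room temperature in Tris/NaCl/DTT/glycerol buffer, and was followed by washing, 0.1% formaldehyde crosslinking, proximity ligation, PCR amplification and Illumina NextSeq500 sequencing. Binding signal is the quotient of each hexamer's read frequency for a factor and its frequency for the tag-only sample.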

Another experiment deals with T2, ELK1 (Homo sapiens, UniProt P19419 1-428).
T2 sequence: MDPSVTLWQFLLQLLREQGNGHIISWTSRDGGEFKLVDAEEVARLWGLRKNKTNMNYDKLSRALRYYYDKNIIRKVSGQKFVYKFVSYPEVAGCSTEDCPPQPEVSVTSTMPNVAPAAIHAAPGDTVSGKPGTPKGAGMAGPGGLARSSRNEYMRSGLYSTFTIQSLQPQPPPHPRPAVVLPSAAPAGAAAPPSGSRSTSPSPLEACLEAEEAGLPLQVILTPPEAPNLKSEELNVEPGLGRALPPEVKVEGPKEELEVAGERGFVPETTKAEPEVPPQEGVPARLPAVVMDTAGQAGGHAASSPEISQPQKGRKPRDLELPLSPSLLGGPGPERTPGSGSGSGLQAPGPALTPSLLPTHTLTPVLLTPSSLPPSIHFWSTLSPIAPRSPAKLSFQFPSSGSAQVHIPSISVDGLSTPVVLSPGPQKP
As to conditions: protein: recombinant; tags: N-terminal GST; dsDNA, one strand shown. A digest of the protocol: as §1

The next experiment concerns the target T3, GABPA (Homo sapiens, UniProt Q06546 1-454).
T3 sequence: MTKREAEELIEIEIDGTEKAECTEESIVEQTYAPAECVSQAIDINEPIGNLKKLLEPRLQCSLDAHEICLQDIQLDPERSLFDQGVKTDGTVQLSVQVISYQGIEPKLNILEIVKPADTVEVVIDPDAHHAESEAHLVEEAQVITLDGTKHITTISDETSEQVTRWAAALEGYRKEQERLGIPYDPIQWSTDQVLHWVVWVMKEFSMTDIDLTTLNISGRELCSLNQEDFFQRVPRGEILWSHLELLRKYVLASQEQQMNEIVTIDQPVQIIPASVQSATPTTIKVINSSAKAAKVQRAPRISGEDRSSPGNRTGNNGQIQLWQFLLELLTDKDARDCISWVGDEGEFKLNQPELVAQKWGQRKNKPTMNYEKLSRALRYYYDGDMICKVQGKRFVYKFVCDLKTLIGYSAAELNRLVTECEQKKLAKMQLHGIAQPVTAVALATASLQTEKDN
As to conditions: protein: recombinant; tags: N-terminal GST; dsDNA, one strand shown. The essentials: as §1

Another experiment has as its target T4, ERG (Homo sapiens, UniProt P11308 1-479).
T4 sequence: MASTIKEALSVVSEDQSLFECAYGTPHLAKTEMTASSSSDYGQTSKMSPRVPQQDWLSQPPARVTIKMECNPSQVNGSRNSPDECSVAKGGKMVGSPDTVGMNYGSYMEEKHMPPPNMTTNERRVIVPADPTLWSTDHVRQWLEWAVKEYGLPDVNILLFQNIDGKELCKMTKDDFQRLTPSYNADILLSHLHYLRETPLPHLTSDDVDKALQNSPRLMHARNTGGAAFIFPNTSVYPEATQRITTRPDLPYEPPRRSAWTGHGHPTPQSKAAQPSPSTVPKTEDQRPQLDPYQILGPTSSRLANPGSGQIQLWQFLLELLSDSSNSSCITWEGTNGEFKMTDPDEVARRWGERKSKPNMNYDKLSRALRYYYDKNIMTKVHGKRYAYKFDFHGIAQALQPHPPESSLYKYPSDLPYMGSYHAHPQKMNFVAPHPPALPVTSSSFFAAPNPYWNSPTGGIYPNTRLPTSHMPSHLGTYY
As to conditions: protein: recombinant; tags: N-terminal GST; dsDNA, one strand shown. A digest of the protocol: as §1

The target in the next experiment is ELF1 (Homo sapiens, UniProt P32519 1-619). The conditions noted are these: protein: recombinant; tags: N-terminal GST; dsDNA, one strand shown. The essentials:
as §1

In a further experiment the target is T5, EHF (Homo sapiens, UniProt Q9NZC4 1-300).
T5 sequence: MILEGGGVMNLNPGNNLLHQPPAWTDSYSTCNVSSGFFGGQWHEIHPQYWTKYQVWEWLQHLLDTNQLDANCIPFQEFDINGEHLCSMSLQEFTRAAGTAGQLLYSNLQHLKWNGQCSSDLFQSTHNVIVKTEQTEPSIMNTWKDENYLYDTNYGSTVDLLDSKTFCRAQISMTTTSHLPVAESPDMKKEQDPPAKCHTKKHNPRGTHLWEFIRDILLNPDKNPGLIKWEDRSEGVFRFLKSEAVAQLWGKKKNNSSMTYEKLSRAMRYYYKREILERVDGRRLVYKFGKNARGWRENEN
The conditions noted are these: protein: recombinant; tags: N-terminal GST; dsDNA, one strand shown. The essentials: as §1

Another experiment has as its target SPI1 (Homo sapiens, UniProt P17947 1-270). The conditions noted are these: protein: recombinant; tags: N-terminal GST; dsDNA, one strand shown. A digest of the protocol:
as §1

In the next experiment the target is SPIB (Homo sapiens, UniProt Q01892 1-262). As to conditions: protein: recombinant; tags: N-terminal GST; dsDNA, one strand shown. A digest of the protocol: as §1
For another experiment, the target named is T6, ELK3 (Homo sapiens, UniProt P41970 1-407).
T6 sequence: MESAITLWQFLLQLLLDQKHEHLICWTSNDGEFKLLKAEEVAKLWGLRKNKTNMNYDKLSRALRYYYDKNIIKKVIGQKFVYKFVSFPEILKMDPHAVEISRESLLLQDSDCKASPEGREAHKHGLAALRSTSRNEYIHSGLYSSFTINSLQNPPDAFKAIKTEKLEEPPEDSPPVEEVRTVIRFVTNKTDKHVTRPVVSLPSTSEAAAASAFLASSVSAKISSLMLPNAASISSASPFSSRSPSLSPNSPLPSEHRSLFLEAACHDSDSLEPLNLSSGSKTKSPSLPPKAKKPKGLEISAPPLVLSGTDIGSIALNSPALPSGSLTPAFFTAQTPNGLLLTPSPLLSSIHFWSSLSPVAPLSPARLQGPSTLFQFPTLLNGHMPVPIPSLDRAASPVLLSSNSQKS
As to conditions: protein: recombinant; tags: N-terminal GST; dsDNA, one strand shown. A digest of the protocol: as §1

The target in the next experiment is T7, FEV (Homo sapiens, UniProt Q99581 1-238).
T7 sequence: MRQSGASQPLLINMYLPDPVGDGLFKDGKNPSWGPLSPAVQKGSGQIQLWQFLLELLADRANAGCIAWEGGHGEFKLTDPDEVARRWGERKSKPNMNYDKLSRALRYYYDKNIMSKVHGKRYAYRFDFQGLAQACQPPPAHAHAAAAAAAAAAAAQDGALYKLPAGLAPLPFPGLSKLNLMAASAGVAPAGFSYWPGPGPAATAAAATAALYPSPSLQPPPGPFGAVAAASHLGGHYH
The conditions noted are these: protein: recombinant; tags: N-terminal GST; dsDNA, one strand shown. The essentials: as §1

In a further experiment the target is ETV5 (Homo sapiens, UniProt P41161 1-510). The conditions noted are these: protein: recombinant; tags: N-terminal GST; dsDNA, one strand shown. A digest of the protocol:
as §1

The target in a further experiment is HSF1 (Homo sapiens, UniProt Q00613 1-529). The conditions noted are these: protein: recombinant; tags: N-terminal GST; chain copies: 3; dsDNA, one strand shown. A digest of the protocol:
as §1

A further experiment addresses T8, SPIC (Homo sapiens, UniProt Q8N5J4 1-248).
T8 sequence: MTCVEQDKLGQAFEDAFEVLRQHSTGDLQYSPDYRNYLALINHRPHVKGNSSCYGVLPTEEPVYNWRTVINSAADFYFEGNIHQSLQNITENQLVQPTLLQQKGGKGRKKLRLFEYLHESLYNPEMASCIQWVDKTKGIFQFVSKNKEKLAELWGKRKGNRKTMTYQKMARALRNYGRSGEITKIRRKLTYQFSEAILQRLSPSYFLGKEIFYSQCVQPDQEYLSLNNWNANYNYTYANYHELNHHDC
The conditions noted are these: protein: recombinant; tags: N-terminal GST; dsDNA, one strand shown. The essentials:
as §1

The target of the next experiment is ELF4 (Homo sapiens, UniProt Q99607 1-663). The conditions noted are these: protein: recombinant; tags: N-terminal GST; dsDNA, one strand shown. A digest of the protocol: as §1
For a further experiment, the target named is T9, ELK4 (Homo sapiens, UniProt P28324-2 1-405).
T9 sequence: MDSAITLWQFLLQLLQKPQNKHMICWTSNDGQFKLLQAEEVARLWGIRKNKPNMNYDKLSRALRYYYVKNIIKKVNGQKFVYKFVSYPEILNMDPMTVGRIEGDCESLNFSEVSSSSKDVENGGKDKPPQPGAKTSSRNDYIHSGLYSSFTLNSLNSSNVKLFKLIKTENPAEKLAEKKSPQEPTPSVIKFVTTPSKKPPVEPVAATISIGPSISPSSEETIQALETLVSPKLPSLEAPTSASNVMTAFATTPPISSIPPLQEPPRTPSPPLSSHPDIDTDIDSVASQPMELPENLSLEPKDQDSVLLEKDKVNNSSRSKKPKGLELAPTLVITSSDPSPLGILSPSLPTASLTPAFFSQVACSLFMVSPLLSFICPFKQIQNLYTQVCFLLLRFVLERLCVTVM
The conditions noted are these: protein: recombinant; tags: N-terminal GST; dsDNA, one strand shown. The essentials: as §1

The next experiment addresses T10, ETV2 (Homo sapiens, UniProt O00321 1-342).
T10 sequence: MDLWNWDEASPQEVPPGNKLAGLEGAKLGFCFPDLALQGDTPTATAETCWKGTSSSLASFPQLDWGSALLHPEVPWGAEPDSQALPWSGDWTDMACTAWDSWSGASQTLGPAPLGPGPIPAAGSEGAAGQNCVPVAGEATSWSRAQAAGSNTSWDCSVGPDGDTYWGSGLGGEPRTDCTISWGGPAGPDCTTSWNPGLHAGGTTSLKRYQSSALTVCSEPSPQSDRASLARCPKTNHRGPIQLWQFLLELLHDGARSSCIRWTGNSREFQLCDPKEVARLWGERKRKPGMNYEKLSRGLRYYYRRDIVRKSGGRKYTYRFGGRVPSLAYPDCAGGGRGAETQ
As to conditions: protein: recombinant; tags: N-terminal GST; dsDNA, one strand shown. The essentials:
as §1

The target in the next experiment is T11, ELF3 (Homo sapiens, UniProt P78545 1-371).
T11 sequence: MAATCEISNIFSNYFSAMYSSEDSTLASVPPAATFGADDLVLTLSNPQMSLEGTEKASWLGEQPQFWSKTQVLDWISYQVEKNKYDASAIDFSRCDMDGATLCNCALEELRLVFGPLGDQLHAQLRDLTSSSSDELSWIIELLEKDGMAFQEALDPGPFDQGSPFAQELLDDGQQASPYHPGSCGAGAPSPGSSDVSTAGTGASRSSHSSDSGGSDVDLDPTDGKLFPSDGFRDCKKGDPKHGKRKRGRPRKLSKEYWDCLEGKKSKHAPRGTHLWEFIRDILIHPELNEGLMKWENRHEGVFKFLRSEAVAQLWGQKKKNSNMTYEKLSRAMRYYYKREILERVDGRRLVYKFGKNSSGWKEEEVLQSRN
As to conditions: protein: recombinant; tags: N-terminal GST; dsDNA, one strand shown. The essentials:
as §1

A further experiment deals with CRX (Homo sapiens, UniProt O43186 1-299). As to conditions: protein: recombinant; tags: N-terminal GST; dsDNA, one strand shown. The essentials: as §1
Another experiment addresses ETV1 (Homo sapiens, UniProt P50549 1-477). As to conditions: protein: recombinant; tags: N-terminal GST; dsDNA, one strand shown. A digest of the protocol:
as §1

ETV5, sequence (P41161 whole entry): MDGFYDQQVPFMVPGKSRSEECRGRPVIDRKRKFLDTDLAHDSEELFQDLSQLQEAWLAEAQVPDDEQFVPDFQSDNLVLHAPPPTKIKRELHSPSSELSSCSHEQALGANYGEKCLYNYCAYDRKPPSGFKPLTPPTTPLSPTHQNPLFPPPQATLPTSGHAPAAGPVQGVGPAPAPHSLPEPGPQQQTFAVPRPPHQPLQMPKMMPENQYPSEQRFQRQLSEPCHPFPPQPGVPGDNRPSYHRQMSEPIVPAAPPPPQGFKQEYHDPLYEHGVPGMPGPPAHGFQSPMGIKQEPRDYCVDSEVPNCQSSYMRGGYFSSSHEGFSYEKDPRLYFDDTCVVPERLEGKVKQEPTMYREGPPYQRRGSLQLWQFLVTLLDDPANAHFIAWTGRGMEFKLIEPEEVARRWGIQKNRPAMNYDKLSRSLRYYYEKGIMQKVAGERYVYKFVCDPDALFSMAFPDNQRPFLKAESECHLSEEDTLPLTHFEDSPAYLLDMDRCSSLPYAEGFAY
CRX, sequence (O43186 whole entry): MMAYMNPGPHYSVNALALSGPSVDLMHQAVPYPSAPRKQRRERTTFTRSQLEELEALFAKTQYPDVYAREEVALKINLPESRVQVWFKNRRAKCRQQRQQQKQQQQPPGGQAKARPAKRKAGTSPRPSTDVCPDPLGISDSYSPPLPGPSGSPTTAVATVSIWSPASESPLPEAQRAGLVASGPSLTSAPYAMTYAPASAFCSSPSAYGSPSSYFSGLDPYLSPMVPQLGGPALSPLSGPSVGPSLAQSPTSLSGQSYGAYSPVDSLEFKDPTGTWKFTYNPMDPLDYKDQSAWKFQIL
HSF1, sequence (Q00613 whole entry): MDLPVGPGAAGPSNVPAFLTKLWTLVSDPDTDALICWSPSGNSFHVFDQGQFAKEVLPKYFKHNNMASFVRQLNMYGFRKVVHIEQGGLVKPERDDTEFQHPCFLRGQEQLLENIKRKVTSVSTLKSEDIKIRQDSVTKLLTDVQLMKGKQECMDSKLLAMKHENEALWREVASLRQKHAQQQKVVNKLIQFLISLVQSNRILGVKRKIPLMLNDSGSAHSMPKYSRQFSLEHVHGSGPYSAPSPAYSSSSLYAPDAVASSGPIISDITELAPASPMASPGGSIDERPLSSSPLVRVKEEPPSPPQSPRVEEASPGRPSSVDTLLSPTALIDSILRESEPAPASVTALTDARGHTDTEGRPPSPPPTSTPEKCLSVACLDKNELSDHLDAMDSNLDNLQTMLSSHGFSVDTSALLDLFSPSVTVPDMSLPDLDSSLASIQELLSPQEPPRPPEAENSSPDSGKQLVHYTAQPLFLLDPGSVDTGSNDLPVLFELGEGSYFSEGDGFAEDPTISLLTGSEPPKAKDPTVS
ELF1, sequence (P32519 whole entry): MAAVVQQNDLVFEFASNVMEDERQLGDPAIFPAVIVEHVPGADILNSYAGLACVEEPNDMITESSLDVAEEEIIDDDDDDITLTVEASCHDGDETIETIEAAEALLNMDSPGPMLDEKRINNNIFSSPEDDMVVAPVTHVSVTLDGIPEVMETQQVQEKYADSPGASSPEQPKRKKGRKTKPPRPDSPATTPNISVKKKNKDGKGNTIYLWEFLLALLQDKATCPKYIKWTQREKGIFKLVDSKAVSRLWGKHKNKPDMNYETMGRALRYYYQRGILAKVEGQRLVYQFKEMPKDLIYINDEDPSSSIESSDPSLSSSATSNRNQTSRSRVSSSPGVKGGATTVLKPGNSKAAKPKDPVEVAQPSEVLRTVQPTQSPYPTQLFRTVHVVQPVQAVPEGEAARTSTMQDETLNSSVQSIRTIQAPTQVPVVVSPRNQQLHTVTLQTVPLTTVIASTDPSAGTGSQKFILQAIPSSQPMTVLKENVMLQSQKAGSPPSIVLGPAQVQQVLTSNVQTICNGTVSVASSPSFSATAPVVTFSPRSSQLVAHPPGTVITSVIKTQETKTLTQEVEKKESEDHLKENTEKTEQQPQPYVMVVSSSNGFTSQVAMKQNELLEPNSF
ELF4, sequence (Q99607 whole entry): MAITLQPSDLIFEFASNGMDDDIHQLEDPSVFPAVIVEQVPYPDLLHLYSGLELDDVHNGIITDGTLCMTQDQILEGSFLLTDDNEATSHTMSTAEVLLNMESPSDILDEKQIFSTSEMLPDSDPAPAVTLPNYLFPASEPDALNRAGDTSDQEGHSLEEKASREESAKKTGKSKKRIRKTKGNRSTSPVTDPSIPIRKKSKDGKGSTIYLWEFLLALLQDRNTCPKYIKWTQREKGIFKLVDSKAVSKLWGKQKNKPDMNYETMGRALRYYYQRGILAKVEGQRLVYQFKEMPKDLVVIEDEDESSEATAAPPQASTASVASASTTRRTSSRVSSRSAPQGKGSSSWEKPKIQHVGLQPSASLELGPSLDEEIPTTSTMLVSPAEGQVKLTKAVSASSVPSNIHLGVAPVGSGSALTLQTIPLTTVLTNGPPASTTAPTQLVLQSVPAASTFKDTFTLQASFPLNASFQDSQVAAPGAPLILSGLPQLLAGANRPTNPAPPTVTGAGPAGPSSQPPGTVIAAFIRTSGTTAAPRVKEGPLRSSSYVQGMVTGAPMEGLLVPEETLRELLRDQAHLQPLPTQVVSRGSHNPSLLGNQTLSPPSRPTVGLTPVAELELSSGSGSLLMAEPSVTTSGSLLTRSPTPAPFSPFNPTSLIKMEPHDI
SPIB, sequence (Q01892 whole entry): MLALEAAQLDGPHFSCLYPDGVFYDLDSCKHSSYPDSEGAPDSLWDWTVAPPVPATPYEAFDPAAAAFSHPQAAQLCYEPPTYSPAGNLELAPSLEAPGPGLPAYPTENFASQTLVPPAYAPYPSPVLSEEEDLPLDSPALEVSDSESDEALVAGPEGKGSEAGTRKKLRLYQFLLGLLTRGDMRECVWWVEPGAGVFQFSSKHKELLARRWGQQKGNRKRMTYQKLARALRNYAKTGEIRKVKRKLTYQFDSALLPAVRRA
ETV1, sequence (P50549 whole entry): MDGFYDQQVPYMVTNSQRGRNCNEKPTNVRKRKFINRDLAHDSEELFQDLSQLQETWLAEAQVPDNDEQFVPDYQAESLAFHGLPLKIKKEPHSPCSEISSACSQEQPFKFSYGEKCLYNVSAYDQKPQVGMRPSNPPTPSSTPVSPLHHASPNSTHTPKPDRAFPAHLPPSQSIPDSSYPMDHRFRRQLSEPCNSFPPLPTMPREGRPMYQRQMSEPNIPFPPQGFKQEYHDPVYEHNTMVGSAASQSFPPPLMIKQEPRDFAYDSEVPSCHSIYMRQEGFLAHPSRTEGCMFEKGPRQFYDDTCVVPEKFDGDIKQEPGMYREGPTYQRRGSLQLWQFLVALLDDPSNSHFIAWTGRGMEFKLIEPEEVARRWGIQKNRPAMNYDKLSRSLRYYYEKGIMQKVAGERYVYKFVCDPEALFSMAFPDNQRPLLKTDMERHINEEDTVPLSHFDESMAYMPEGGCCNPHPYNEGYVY

In the case of CTTACC, the binding signal with FLI1 was 1.21 fold enrichment (6-mer frequency, TF over GST control); with ELK1 it was 1.22 fold enrichment (6-mer frequency, TF over GST control); in the experiment with GABPA, 1.26 fold enrichment (6-mer frequency, TF over GST control); in the experiment with ERG, 1.24 fold enrichment (6-mer frequency, TF over GST control); with ELF1, 1.24 fold enrichment (6-mer frequency, TF over GST control); with EHF it was 1.17 fold enrichment (6-mer frequency, TF over GST control). Further, the binding signal in the experiment with SPI1 was 1.34 fold enrichment (6-mer frequency, TF over GST control); in the experiment with SPIB, 1.32 fold enrichment (6-mer frequency, TF over GST control); in the experiment with ELK3, 1.26 fold enrichment (6-mer frequency, TF over GST control); in the experiment with FEV it was 1.25 fold enrichment (6-mer frequency, TF over GST control); with ETV5, 1.21 fold enrichment (6-mer frequency, TF over GST control); with HSF1, 1.26 fold enrichment (6-mer frequency, TF over GST control). Besides, the binding signal is 1.34 fold enrichment (6-mer frequency, TF over GST control) with SPIC; 1.25 fold enrichment (6-mer frequency, TF over GST control) in the experiment with ELF4; 1.27 fold enrichment (6-mer frequency, TF over GST control) with ELK4; 1.27 fold enrichment (6-mer frequency, TF over GST control) in the experiment with ETV2; 1.27 fold enrichment (6-mer frequency, TF over GST control) with ELF3; 1.58 fold enrichment (6-mer frequency, TF over GST control) with CRX. In addition, the binding signal with ETV1 was 1.28 fold enrichment (6-mer frequency, TF over GST control).
